From PubChem BioAssay (Tox21)
Several values for one entry are separate records, joined by “and”; a condition that tells them apart may be missing. Equal values may be shown once. Inconclusive results are not listed. Entries that show only a call come without a potency. Activity calls are given as the source filed them. Unless noted, the call rests on the fitted dose curve.

Biological target: Androgen receptor (Homo sapiens) (UniProt P10275)
Sequence (P10275 whole entry, looked up): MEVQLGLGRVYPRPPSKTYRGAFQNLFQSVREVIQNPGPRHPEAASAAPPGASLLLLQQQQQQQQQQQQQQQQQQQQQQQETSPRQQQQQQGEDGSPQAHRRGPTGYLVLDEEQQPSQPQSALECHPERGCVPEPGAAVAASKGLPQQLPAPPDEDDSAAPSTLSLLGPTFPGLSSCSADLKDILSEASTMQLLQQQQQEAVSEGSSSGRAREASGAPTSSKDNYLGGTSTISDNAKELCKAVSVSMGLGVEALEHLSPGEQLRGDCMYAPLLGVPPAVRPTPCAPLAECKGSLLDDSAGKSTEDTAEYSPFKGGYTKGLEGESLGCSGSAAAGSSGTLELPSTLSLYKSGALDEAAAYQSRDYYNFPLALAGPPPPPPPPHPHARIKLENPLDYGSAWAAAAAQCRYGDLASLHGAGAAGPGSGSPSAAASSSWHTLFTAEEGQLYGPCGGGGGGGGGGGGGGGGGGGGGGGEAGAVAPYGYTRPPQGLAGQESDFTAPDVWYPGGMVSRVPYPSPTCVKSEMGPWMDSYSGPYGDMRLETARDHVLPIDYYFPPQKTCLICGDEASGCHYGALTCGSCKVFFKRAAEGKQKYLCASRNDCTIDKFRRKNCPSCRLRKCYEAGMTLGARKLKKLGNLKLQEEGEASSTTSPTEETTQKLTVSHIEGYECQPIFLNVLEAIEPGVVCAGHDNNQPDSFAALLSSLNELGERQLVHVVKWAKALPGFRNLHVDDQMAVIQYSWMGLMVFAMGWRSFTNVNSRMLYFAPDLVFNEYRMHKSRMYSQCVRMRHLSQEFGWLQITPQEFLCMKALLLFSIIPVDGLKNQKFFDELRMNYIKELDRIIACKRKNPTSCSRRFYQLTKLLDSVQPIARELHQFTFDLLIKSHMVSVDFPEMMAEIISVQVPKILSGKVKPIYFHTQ
Test: qHTS assay to identify small molecule agonists of the androgen receptor (AR) signaling pathway in the presence of an antagonist (AID 1259381); further: nearly all actives have a fitted effect of over 15% in size
Conditions: MDA-kb2 MMTV-luciferase, AR agonist + nilutamide, 16 h; series mostly up to 92.4 µM
Summary of the method: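 Plated MDA-kb2 cells (3,000/well) were pre-incubated 5hr, given nilutamide (3.0uM final) or buffer, then dosed with compounds in DMSO at 15 concentrations. Luciferase activity was quantified by luminescence after 16hr at 37C.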
In the case of `COP(N)(=S)OC`, the Potency is reported as “inactive”. For `CCCCOCN(C(=O)CCl)c1c(CC)cccc1CC`, the Potency was “inactive”. For `c1ccc2cc3c(cc2c1)-c1cccc2cccc-3c12`, the Potency was “inactive”. In the case of `Nc1ccccc1C(=O)Oc1ccc2ccccc2c1`, the Potency is reported as “inactive”.

Test system: not listed separately
Test: qHTS assay to identify small molecule antagonists of the estrogen receptor beta (ER-beta) signaling pathway - cell viability counter screen (AID 1259382; active means well fitted cell-killing curve with a large enough effect in the repeat runs; further: nearly all actives have a fitted effect of over 55% in size; further: potency means the concentration at half of the fitted maximal effect)
Conditions: ER-beta-UAS-bla HEK293T viability, CellTiter-Glo luminescence, 16 h; series mostly up to 92.4 µM
Summary of the method: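 CellTiter-Glo ATP luminescence measured after the LiveBLAzer read in the same wells; ER-beta-UAS-bla HEK293T cells, 16 hr compound treatment with 1nM 17-beta-estradiol agonist at 37C, 5% CO2.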
For `CN(C)[C@@H]1C(=O)C(C(N)=O)=C(O)[C@@]2(O)C(=O)C3=C(O)c4c(O)ccc(Cl)c4[C@@](C)(O)[C@H]3C[C@@H]12`, the Potency was “inactive”. With `CCOC(=O)OC1=C(c2cc(C)ccc2C)C(=O)NC12CCC(OC)CC2` (stereo unspecified) the Potency was “inactive”. In the case of `COP(N)(=S)OC`, the Potency is reported as “inactive”. With `CCOP(=O)(NC(C)C)Oc1ccc(SC)c(C)c1` (stereo unspecified) the Potency was “inactive”. For `[Cd+2].[Cl-].[Cl-]`, the Potency was 34.7 µM (active) and 54.5 µM (active). For `CCCCOCN(C(=O)CCl)c1c(CC)cccc1CC`, the Potency was “inactive”. For `O=C(O)COc1nc(Cl)c(Cl)cc1Cl`, the Potency was “inactive”. For `CC(C)(C)c1ccc(CSc2cnn(C(C)(C)C)c(=O)c2Cl)cc1`, the Potency was “inactive”. With `c1ccc2cc3c(cc2c1)-c1cccc2cccc-3c12` the Potency was “inactive”. For `CCCCCCCCCCCCCCCC[n+]1ccccc1`, the Potency was 29.8 µM (active) [middle of 4 runs]. With `Nc1ccccc1C(=O)Oc1ccc2ccccc2c1` the Potency was “inactive”. For `CN(C)c1ccc(N=Nc2ccccc2)cc1`, the Potency was “inactive”. For `C=CCC1=C(C)C(OC(=O)C2C(C=C(C)C)C2(C)C)CC1=O` (stereo unspecified), the Potency was “inactive”.

Biological target: Estrogen receptor (Homo sapiens) (UniProt P03372)
Sequence (P03372 whole entry, looked up): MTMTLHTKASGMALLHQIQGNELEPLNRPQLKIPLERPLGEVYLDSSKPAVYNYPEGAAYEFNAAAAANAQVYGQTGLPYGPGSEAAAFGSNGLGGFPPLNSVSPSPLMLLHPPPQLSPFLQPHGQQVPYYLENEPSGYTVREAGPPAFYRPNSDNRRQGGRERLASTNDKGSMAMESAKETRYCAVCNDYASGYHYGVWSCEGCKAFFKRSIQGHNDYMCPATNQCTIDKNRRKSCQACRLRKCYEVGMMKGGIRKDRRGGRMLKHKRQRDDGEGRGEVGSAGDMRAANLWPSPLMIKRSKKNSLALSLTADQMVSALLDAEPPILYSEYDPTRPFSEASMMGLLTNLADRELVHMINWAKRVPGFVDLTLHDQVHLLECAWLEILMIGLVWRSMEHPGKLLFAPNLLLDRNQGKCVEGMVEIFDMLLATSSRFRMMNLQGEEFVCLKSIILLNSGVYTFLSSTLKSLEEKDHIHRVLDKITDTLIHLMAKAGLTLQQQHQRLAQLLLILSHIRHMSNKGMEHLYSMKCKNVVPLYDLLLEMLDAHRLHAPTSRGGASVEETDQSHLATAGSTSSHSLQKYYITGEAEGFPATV
Test: qHTS assay to identify small molecule agonists of the estrogen receptor alpha (ER-alpha) signaling pathway in the presence of an antagonist (AID 1259383); further: nearly all actives have a fitted effect of over 15% in size; further: potency means the concentration at half of the fitted maximal effect
Conditions: VM7Luc4E2 cells, ERE-luciferase, +ICI-182,780, 22 h; series mostly up to 92.4 µM
Summary of the method: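 Luminescent ERE-luciferase reporter, VM7Luc4E2 cells (endogenous ER-alpha); 10.0nM ICI-182,780 final; 15-point compound titration; 22hr at 37C; ONE-Glo, 30min RT.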
For `C[C@@H](Oc1ccc(Cl)cc1Cl)C(=O)O`, the Potency was “inactive”. For `CCOC(=O)OC1=C(c2cc(C)ccc2C)C(=O)NC12CCC(OC)CC2` (stereo unspecified), the Potency was “inactive”. For `Oc1ccc(I)cc1`, the Potency was “inactive”. In the case of `O=c1ssc(Cl)c1Cl`, the Potency is reported as “inactive”. In the case of `Oc1ccccc1Br`, the Potency is reported as “inactive”. With `C=CC(=O)OCCCCOC(=O)C=C` the Potency was “inactive”. For `COP(N)(=S)OC`, the Potency was “inactive”. In the case of `CC[C@H](C)[C@H]1O[C@]2(C=C[C@@H]1C)C[C@@H]1C[C@@H](C/C=C(\C)[C@@H](O[C@H]3C[C@H](OC)[C@@H](O[C@H]4C[C@H](OC)[C@@H](O)[C@H](C)O4)[C@H](C)O3)[C@@H](C)/C=C/C=C3\CO[C@@H]4[C@H](O)C(C)=C[C@@H](C(=O)O1)[C@]34O)O2`, the Potency is reported as “inactive”. For `CCCCOCN(C(=O)CCl)c1c(CC)cccc1CC`, the Potency was “inactive”. For `O=C(CCl)C(Cl)Cl`, the Potency was “inactive”. For `O=C(O)COc1nc(Cl)c(Cl)cc1Cl`, the Potency was “inactive”. For `O=C(O)c1cc[c]([Hg][Cl])cc1`, the Potency was “inactive”. In the case of `CC(C)(C)c1ccc(CSc2cnn(C(C)(C)C)c(=O)c2Cl)cc1`, the Potency is reported as “inactive”. For `Clc1ccc(Oc2ccccc2)cc1`, the Potency was “inactive”. In the case of `c1ccc2cc3c(cc2c1)-c1cccc2cccc-3c12`, the Potency is reported as “inactive”. With `CCCCCCCCCCCCCCCC[n+]1ccccc1` the Potency was “inactive”. In the case of `CCCN(CCC)c1c([N+](=O)[O-])cc(S(N)(=O)=O)cc1[N+](=O)[O-]`, the Potency is reported as 65.2 µM (active). For `ClC(Cl)=C(c1ccc(Cl)cc1)c1ccc(Cl)cc1`, the Potency was “inactive”. In the case of `Nc1ccccc1C(=O)Oc1ccc2ccccc2c1`, the Potency is reported as 2.17 µM (active). With `O=C1c2ccccc2C(=O)C1C(=O)C(c1ccccc1)c1ccc(Cl)cc1` (stereo unspecified) the Potency was “inactive”. In the case of `O=[N+]([O-])c1ccc2ccc3cccc4ccc1c2c34`, the Potency is reported as “inactive”. For `Oc1ccc(C2(c3ccc(O)cc3)CCCCC2)cc1`, the Potency was 14.5 µM (active). For `CCOCCOC(C)=O`, the Potency was “inactive”. In the case of `CCCCCCCCCCCCBr`, the Potency is reported as “inactive”. With `CCCCCCCCCCCCCC[P+](CCCCCC)(CCCCCC)CCCCCC` (tested in a mixture with another compound) the Potency was “inactive”. For `C=CCC1=C(C)C(OC(=O)C2C(C=C(C)C)C2(C)C)CC1=O` (stereo unspecified), the Potency was “inactive”. With `CCC[CH2][Sn]([CH2]CCC)([CH2]CCC)[O]C(=O)c1ccccc1` the Potency was “inactive”.

Test system: not listed separately
Test: qHTS assay to identify small molecule agonists or antagonists of the thyroid stimulating hormone receptor (TSHR) signaling pathway - wild type cell line counter screen (AID 1259384)
Conditions: HEK293 wild type, cAMP HTRF counter-screen, hits give high values; series mostly up to 92.4 µM
Summary of the method: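 Wild-type Hek293 cells, 800/well, 18 h at 37C, then compound with Ro20-1724 for 30 min RT. cAMP by HTRF (cAMP-d2/anti-cAMP cryptate), 1 h RT, fluorescence read. 15 concentrations, triplicates.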
With `C[C@@H](Oc1ccc(Cl)cc1Cl)C(=O)O` the outcome was “inactive”. For `CN(C)[C@@H]1C(=O)C(C(N)=O)=C(O)[C@@]2(O)C(=O)C3=C(O)c4c(O)ccc(Cl)c4[C@@](C)(O)[C@H]3C[C@@H]12`, the outcome was “inactive”. With `CCOC(=O)OC1=C(c2cc(C)ccc2C)C(=O)NC12CCC(OC)CC2` (stereo unspecified) the outcome was “inactive”. With `C=CC(=O)OCCCCOC(=O)C=C` the outcome was “inactive”. With `COP(N)(=S)OC` the outcome was “inactive”. For `N#C/C=C/C#N`, the outcome was “inactive”. With `CCOP(=O)(NC(C)C)Oc1ccc(SC)c(C)c1` (stereo unspecified) the outcome was “inactive”. In the case of `S=C(SSC(=S)N1CCCCC1)N1CCCCC1`, the outcome is reported as “inactive”. For `CC[C@H](C)[C@H]1O[C@]2(C=C[C@@H]1C)C[C@@H]1C[C@@H](C/C=C(\C)[C@@H](O[C@H]3C[C@H](OC)[C@@H](O[C@H]4C[C@H](OC)[C@@H](O)[C@H](C)O4)[C@H](C)O3)[C@@H](C)/C=C/C=C3\CO[C@@H]4[C@H](O)C(C)=C[C@@H](C(=O)O1)[C@]34O)O2`, the outcome was “inactive”. In the case of `CCCCOCN(C(=O)CCl)c1c(CC)cccc1CC`, the outcome is reported as “inactive”. In the case of `CC(C)C(=O)Cl`, the outcome is reported as “inactive”. For `O=C(CCl)C(Cl)Cl`, the outcome was “inactive”. For `O=C(O)COc1nc(Cl)c(Cl)cc1Cl`, the outcome was “inactive”. In the case of `O=C(O)c1cc[c]([Hg][Cl])cc1`, the outcome is reported as “inactive”. With `CC(C)(C)c1ccc(CSc2cnn(C(C)(C)C)c(=O)c2Cl)cc1` the outcome was “inactive”. With `c1ccc2cc3c(cc2c1)-c1cccc2cccc-3c12` the outcome was “inactive”. For `CCCN(CCC)c1c([N+](=O)[O-])cc(S(N)(=O)=O)cc1[N+](=O)[O-]`, the outcome was “inactive”. For `Nc1ccccc1C(=O)Oc1ccc2ccccc2c1`, the outcome was “inactive”. In the case of `O=C1c2ccccc2C(=O)C1C(=O)C(c1ccccc1)c1ccc(Cl)cc1` (stereo unspecified), the outcome is reported as “inactive”. In the case of `CN(C)c1ccc(N=Nc2ccccc2)cc1`, the outcome is reported as “inactive”. In the case of `O=C(O)C1C2CCC(O2)C1C(=O)O` (stereo unspecified), the outcome is reported as “inactive”. For `CCS(=O)(=O)c1cccnc1S(=O)(=O)NC(=O)Nc1nc(OC)cc(OC)n1`, the outcome was “inactive”. For `Oc1ccc(C2(c3ccc(O)cc3)CCCCC2)cc1`, the outcome was “inactive”. With `CCOCCOC(C)=O` the outcome was “inactive”. For `CCCCCCCCCCCCBr`, the outcome was “inactive”. In the case of `CCCCCCCCCCCCCC[P+](CCCCCC)(CCCCCC)CCCCCC` (tested in a mixture with another compound), the outcome is reported as “inactive”. With `C=CCC1=C(C)C(OC(=O)C2C(C=C(C)C)C2(C)C)CC1=O` (stereo unspecified) the outcome was “inactive”.
